Inconclusive results are not listed. Activity calls are given as the source filed them. Calls come from the whole dose curve; as a rule, active = well fitted inhibition curve with a large enough effect; inconclusive = small, poorly fitted or top-dose-only effect; inactive = flat fitted curve, though single readings scatter. Where a SMILES comes first, the peptide text is derived from it. [ ]: non-standard residue; d: D form. Dolaproine = CO[C@@H]([C@@H]1CCCN1)[C@@H](C)C(=O)O; Dil = CC[C@H](C)[C@H](NC)[C@@H](CC(=O)O)OC; NMeV = CN[C@H](C(=O)O)C(C)C

A short description of this test: Identification of antibody-drug conjugate (ADC) payloads which are substrates of ATP-binding cassette drug efflux transporters: ABCB1-HeLa-KB-3-1 cell line. The note with it: KB-3-1 (HeLa derivative) viability, CellTiter-Glo, 48 h. The text has this:
Antibody-drug conjugates (ADCs) feature an antibody recognizing a specific protein joined to a potent toxic payload. Numerous antibody-drug conjugates have received FDA approval; however, clinical resistance arises. Resistance mechanisms include decreased expression or mutation of the antibody target, impaired payload release, or increased expression of ATP-binding cassette (ABC) efflux transporters associated with multidrug resistance. We therefore sought to characterize the interaction of ABC multidrug transporters with ADC payloads. We performed a high-throughput screen with 27 common ADC payloads using cells lines expressing ABC transporters P-glycoprotein (P-gp, encoded by ABCB1) or ABCG2 (encoded by ABCG2). Confirmatory assays were also performed using cells transfected to express P-gp, ABCG2, or MRP1 (encoded by ABCC1). Several commonly used ADC payloads were substrates of P-gp, including calicheamicin gamma1, monomethyl auristatin E, DM1, and DM4. All the pyrrolobenzodiazepines tested - SJG136, SGD-1882, SG2057, and SG3199 - were substrates of P-gp, ABCG2, and MRP1. […] These findings highlight the risk of transporter-mediated resistance with certain ADC payloads and underscore the importance of selecting payloads that evade ABC transporter recognition in future ADC development.
HEK-293 cells were transfected with empty vector (pcDNA) or vector containing the human ABCB1 (MDR-19), ABCG2 (R-5), or ABCC1 gene (MRP1) and were maintained in EMEM with 2 mg/mL G418 added to maintain transporter expression. The HeLa derivative KB-3-1 and the P-gp overexpressing KB-8-5-11 subline were maintained in DMEM; KB-8-5-11 additionally received 100 ng/mL colchicine. H460 parental cells were obtained from the Division of Cancer Treatment and Diagnosis Tumor Repository, National Cancer Institute at Frederick, MD and were cultured in RPMI. The ABCG2 expressing subline H460 MX20 was generated by selecting H460 cells in 20 nM mitoxantrone. Media in all cases was supplemented with 10% FBS and 1% penicillin-streptomycin. We explored 27 common ADC payloads, in two orthogonal, paired cell line sets-a drug selected and transfected set for each transporter--to identify substrates of the ABC transporters P-gp and ABCG2. Compounds were sourced from Levena Biopharma (San Diego, CA), Selleck Chem (Houston, TX), ChemieTek (Indianapolis, IN), or Microsource Discovery Systems (Gaylordsville, CT). Screening was performed as previously described. Briefly, cells were plated at a density of 500 cells/well in 1536 well plates with compounds added using a 1536-head pin tool (Kalypsys, San Diego CA). Cells were incubated with cytotoxic drugs and processed with CellTiter Glo reagent (Promega, Madison, WI) to determine viability after 48 hours. P-gp substrates were identified by comparing compound activity between paired sets of low-expressing (sensitive) and over-expressing (resistant) cell lines.
(In general: Cellular ATP, detected with luciferase, serves as a proxy for viable cell number.)
With `CN(C)CCOc1ccc2[nH]c(C(=O)N3C[C@@H](CCl)c4c3cc(O)c3ccccc43)cc2c1`, the Potency is 0.3 nM (active). The result for `CCN[C@H]1CO[C@@H](O[C@H]2[C@H](O[C@H]3C#C/C=C\C#C[C@]4(O)CC(=O)C(NC(=O)OC)=C3/C4=C\CSSSC)O[C@H](C)[C@@H](NO[C@H]3C[C@H](O)[C@H](SC(=O)c4c(C)c(I)c(O[C@@H]5O[C@@H](C)[C@H](O)[C@@H](OC)[C@H]5O)c(OC)c4OC)[C@@H](C)O3)[C@@H]2O)C[C@@H]1OC` reads 1.3 nM (active); that for `COc1cccc2c1C(=O)c1c(O)c3c(c(O)c1C2=O)C[C@@](O)(C(=O)CO)C[C@@H]3O[C@H]1C[C@H]2[C@H](O[C@@H]3[C@@H](OC)OCCN32)[C@H](C)O1`, 0.3 nM (active). The result for `COc1cc2cc(c1Cl)N(C)C(=O)C[C@H](O)[C@]1(C)O[C@H]1[C@H](C)C1C[C@@](O)(NC(=O)O1)[C@H](OC)/C=C/C=C(\C)C2` reads 4720 nM (active). The result for `CC[C@H](C)[C@@H]([C@H](N)CC(=O)N1CCC[C@H]1[C@H](OC)[C@@H](C)C(=O)N[C@@H](Cc1ccccc1)c1nccs1)N(C)C(=O)[C@@H](NC(=O)[C@@H](NC)C(C)C)C(C)C` reads 0.1 nM (active).

In the case of `CC[C@]1(O)CC2CN(CCc3c([nH]c4ccccc34)[C@@](C(=O)OC)(c3cc4c(cc3OC)N(C)[C@H]3[C@@](O)(C(=O)OC)[C@H](OC(C)=O)[C@]5(CC)C=CCN6CC[C@]43[C@@H]65)C2)C1` (some centres undefined), the Potency was 6.7 nM (active). With `COC(=O)c1cc2c3c(cc(O)c2[nH]1)N(C(=O)c1cc2cc(OC)c(OC)c(OC)c2[nH]1)CC3CCl` (centres undefined), the Potency was 0.5 nM (active). The result for `COc1cccc2c1C(=O)c1c(O)c3c(c(O)c1C2=O)C[C@@](O)(C(=O)CO)C[C@@H]3O[C@H]1C[C@H](N)[C@H](O)[C@H](C)O1` reads 236 nM (active); that for `CCc1c2c(nc3ccc(O)cc13)-c1cc3c(c(=O)n1C2)COC(=O)[C@]3(O)CC`, 472 nM (active); that for `CCN(C(C)=O)[C@H]1CO[C@@H](O[C@H]2[C@H](O[C@H]3C#C/C=C\C#C[C@]4(O)CC(=O)C(NC(=O)OC)=C3/C4=C\CSSSC)O[C@H](C)[C@@H](NO[C@H]3C[C@H](O)[C@H](SC(=O)c4c(C)c(I)c(O[C@@H]5O[C@@H](C)[C@H](O)[C@@H](OC)[C@H]5O)c(OC)c4OC)[C@@H](C)O3)[C@@H]2O)C[C@@H]1OC`, 8.4 nM (active).

For the molecule `CC(C)(C)OC(=O)Nc1ccc2[nH]c(C(=O)N3C[C@@H](CCl)c4c3cc(O)c3ccccc43)cc2c1`, the Potency is 5.9 nM (active). The result for `CC[C@H](C)[C@@H]([C@H](N)CC(=O)N1CCC[C@H]1[C@H](OC)[C@@H](C)C(=O)N[C@@H](Cc1ccccc1)c1nccs1)N(C)C(=O)[C@@H](NC(=O)[C@H](C(C)C)N(C)C)C(C)C` reads 0.0748 nM (active). With `CC[C@H](C)[C@@H]([C@@H](CC(=O)N1CCC[C@H]1[C@H](OC)[C@@H](C)C(=O)N[C@@H](Cc1ccccc1)C(=O)O)OC)N(C)C(=O)[C@@H](NC(=O)[C@@H](NC)C(C)C)C(C)C` (H-[NMeV]V[Dil][Dolaproine]F-OH) the figure was 66.6 nM (active); with `COc1ccc(C2=CN3C(=O)c4cc(OC)c(OCCCOc5cc6c(cc5OC)C(=O)N5C=C(c7ccc(N)cc7)C[C@@H]5C=N6)cc4N=C[C@H]3C2)cc1`, 52.9 nM (active).

For the origin of these results see PubChem BioAssay AID2061305 (National Center for Advancing Translational Sciences (NCATS), 2025).
